Source: ChEMBL document CHEMBL1157539, “Thousands of chemical starting points for antimalarial lead identification” (Nature, 2010)

Experiments:
Assay type in all cases: functional
[1] = test system: Plasmodium falciparum; assay: GSK_TCMDC: Inhibition of Plasmodium falciparum 3D7 in whole red blood cells, using parasite LDH activity as an index of growth. Test compounds present at 2uM
[2] = test system: Plasmodium falciparum; assay: GSK_TCMDC: Inhibition of Plasmodium falciparum Dd2 in whole red blood cells, using parasite LDH activity as an index of growth. Test compounds present at 2uM
[3] = test system: HepG2; assay: GSK_TCMDC: Percent inhibition of human HepG2 cell line. Test compounds present at 10uM.

Question: For COc1ccc2cc(-c3nc(-c4c(Cl)cccc4Cl)[nH]c3-c3ccnc(NCCCN4CCN(C)CC4)c3)ccc2c1.O=C(O)C(F)(F)F, which Inhibition [1] is on record?
Answer: The Inhibition was 98%.

Question: And the Inhibition [2]?
Answer: The Inhibition was 80%.

Question: What about the Inhibition [3] of the same compound?
Answer: Its Inhibition is 10%.

Question: What does the source list for CN(C)CCOc1ccc(/C(=C(/CCCn2ccnc2)c2ccccc2)c2ccc(O)cc2)cc1?
Answer: Inhibition [1]: 100%; Inhibition [2]: 99%; Inhibition [3]: 13%

Question: How did the Inhibition [1] turn out when COc1ccc2ncc(C#N)c(CCN3CCC(NCc4cnc5c(c4)OCCO5)CC3)c2n1.Cl was run?
Answer: The Inhibition was 91%.

Question: And the Inhibition [2]?
Answer: The Inhibition was 24%.

Question: What about the Inhibition [3] of the same compound?
Answer: Its Inhibition is 3%.

Question: What does the source list for CCNc1cc(C)nc(Nc2ccc(NS(=O)(=O)c3cc(OC)ccc3OC)cc2)n1?
Answer: Inhibition [1]: 100%; Inhibition [2]: 36%; Inhibition [3]: 56%

Question: What does the source list for CN1CCN(c2cc(-c3ccncc3)nc(-c3cccnc3)n2)CC1?
Answer: Inhibition [1]: 100%; Inhibition [2]: 98%; Inhibition [3]: 13%

Question: Which results are given for COc1ccc(NC(=O)NC2CCN(CCCOc3ccnc4cc(Cl)ccc34)C2)cc1OC (configuration not stated)?
Answer: Inhibition [1]: 90%; Inhibition [2]: 16%; Inhibition [3]: 6%

Question: For CCNc1cc(C(=O)N[C@@H](Cc2ccccc2)[C@H](O)CN[C@@H](C)c2cccc(OC)c2)cc(N2CCCC2=O)c1.O=CO, which Inhibition [1] is on record?
Answer: Its Inhibition is 95%.

Question: What about the Inhibition [2] of the same compound?
Answer: Its Inhibition is 65%.

Question: What about the Inhibition [3] of the same compound?
Answer: The Inhibition was 5%.

Question: For Cc1cc(NC2CCN(CC3CCCCC3)C2)nc(Nc2ccc(Br)cc2)n1 (configuration not stated), which Inhibition [1] is on record?
Answer: The Inhibition was 100%.

Question: What about the Inhibition [2] of the same compound?
Answer: Its Inhibition is 83%.

Question: And the Inhibition [3]?
Answer: Its Inhibition is 22%.

Question: Which Inhibition [1] does the source give for CCc1cn(CCS(C)(=O)=O)c2ccc(C(=O)N[C@@H](Cc3ccccc3)[C@H](O)CNC(C)(C)CCCC(C)C)cc12.O=CO here?
Answer: Its Inhibition is 87%.

Question: What about the Inhibition [2] of the same compound?
Answer: The Inhibition was 96%.

Question: What about the Inhibition [3] of the same compound?
Answer: The Inhibition was 16%.
